We go through 31 compounds from PubChem BioAssay (NCI).

Where “and” joins values, the source holds several entries; their conditions need not be identical. Equal entries are not always repeated. Compounds without any hit were thinned out: in the full panel of roughly 83,000, 20% have a hit.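 Single-concentration screen, 48 h exposure, 96-well plates. Endpoint: percent growth. Below 10 = active.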 A number with no mark means an inactive call. Calls of active or inactive are those of the source.

In this assay the test system is MALME-3M melanoma. Put plainly: NCI-60 one-dose screen, 48 h (100 = growth as untreated, 0 = no growth, -100 = all killed). The following applies: 10 µM unless noted.
Turning to `Cn1ccnc1CN1CCSC(C(=O)Nc2ccccc2)C1` (stereo unspecified), the growth was 96.6%.

Regarding `COc1ccc(/C=C2/C(=O)N=C3N2NC(c2ccccc2)=CN3c2ccccc2)cc1`, the growth is 102%. As to `Cc1oc2c(Cc3ccc(NC(=O)c4ccc(Cl)cc4)cc3)ncnc2c1C(=O)NO`, the growth was 93.9%. With `CCN1CCN(C(=O)[C@]23CC[C@@H](C)[C@H](C)[C@@H]2C2=CC[C@@H]4[C@@]5(C)CCC(=O)C(C)(C)[C@@H]5CC[C@@]4(C)[C@]2(C)CC3)CC1`, the growth is -85.7% (active). As to `CC/C=C\C/C=C\C[C@H](O)C/C=C1/C(=O)C=C[C@@H]1C/C=C\CCCC(=O)OC`, the growth was -5.8% (active). With `COc1ccc(-c2nnc3n(C)c(=O)c4ccccc4n23)cc1O`, the growth is 70.8%. For `Cc1ccc(NC(=O)c2ccc(CN3CCN(C)CC3)cc2)cc1Nc1nccc(-c2cccnc2)n1` the value was 114% and 79.6%.

With `OCCN1CCN(CC/C=C2\c3ccccc3Sc3ccc(Cl)cc32)CC1`, the growth was -53.2% (active). Turning to `COc1cc(-c2nn(-c3cccc(NC(=O)CCN4CCN(C)CC4)c3)cc2-c2ccncc2)ccc1Cl`, the growth is 38%. For `Cc1cnc(C(=O)NNc2nc3sc4c(c3c(=O)[nH]2)C(C)CCC4)cn1` (stereo unspecified) the value was 15.9%; for `Cc1nc(-n2[nH]c(=O)ccc2=O)sc1N=Nc1ccccc1`, 102%. For `CC(=O)c1c(C)nc(SCC(=O)Nc2ccc(Cl)cc2)n1-c1ccc(Cl)cc1` the value was 90.8%. For `C[N+]1=C(/C=C\C=C\c2ccccc2)C(C)(C)c2ccccc21` the value was -17.8% (active); for `COc1cc(/C=C(/c2ccccc2)[N+](=O)[O-])c(OC)c2c1OCO2`, -49.6% (active). Turning to `C=C1C(=O)O[C@H]2[C@H]1CC/C(COC(=O)NCCCCNC(=O)OC/C1=C/CC[C@@]3(C)O[C@H]3[C@H]3OC(=O)C(=C)[C@@H]3CC1)=C\CC[C@@]1(C)O[C@@H]21`, the growth was -39.3% (active). For `COc1ccc(N2CCN(S(=O)(=O)c3oc(-c4ccccc4)nc3C#N)CC2)cc1` the value was 69.6%. Regarding `COc1ccc(-c2cc3cnc4ccccc4c3oc2=O)cc1`, the growth is 97%. For the compound `CCOC(=O)c1nc2c3ccccc3cnn2c1C(=O)c1ccc(OC)cc1`, the growth is 102%. For `Cc1ccc2c(c1)C(C)Cc1c(ncnc1-n1cnc3cc(C)ccc31)N2C` (stereo unspecified) the value was 76.9%.

As for `CCN1C(=O)N(c2ccccc2)C2NC(=S)N(/N=C/C=C/c3ccccc3)C21` (stereo unspecified), the growth is 45.8%. For `COc1ccc(-c2[nH]c3ccccc3c2-c2ccc(OC)cc2)cc1` the value was 73.3%. With `COc1ccc(Cn2cc(C(=O)Nc3cccnc3Nc3ccccc3)nn2)cc1`, the growth was 120%. For `CSc1nnc(-c2cc3c([nH]c4ccccc43)c(-c3cccc(O)c3)n2)n1-c1ccc(C)cc1` the value was 42%; for `CN(Cc1ccccc1)c1nc(Cl)c(C2CC(c3ccc4c(c3)OCO4)=NN2c2cc(Cl)cc(Cl)c2)s1` (stereo unspecified), 95%; for `COc1ccc(C2Nc3nc(SC)nc(N)c3N=C3c4ccccc4CCC32)cc1` (stereo unspecified), 108%.

As for `CCN(CC)CCOc1ccc(/C(=C(\Cl)c2ccccc2)c2ccccc2)cc1`, the growth was -18.7% (active).

Regarding `O=C1/C(=C/c2ccccc2)CN(C(=O)C(Cl)Cl)C/C1=C\c1ccccc1`, the growth is -38.5% (active). For `Cc1ccc(S(=O)(=O)OC[C@@]2(C)CC[C@]3(C)CC[C@]4(C)C(=CC[C@@H]5[C@@]6(C)CCCNC(C)(C)[C@@H]6CC[C@]54C)[C@@H]3C2)cc1` the value was -75.8% (active); for `O=C1/C(=C/c2cn(-c3ccccc3)nc2-c2ccccc2)SC(=S)N1c1ccc(Cl)cc1`, 95.4%. For `O=c1ccc2nc(-c3ccccn3)nn(-c3ccccc3)c-2c1` the value was -20.6% (active); for `C[C@@H]1CC[C@@H]2[C@@H]1[C@H](OC(=O)/C=C/c1ccccc1)[C@]1(c3ccccc3)C[C@@H](NC(=O)CO)[C@@]2(C)O1`, 98.6%.
